Reference: PubChem BioAssay AID603 (National Center for Advancing Translational Sciences (NCATS), 2007)
Screen size: about 71,000 compounds; about 180 (0.25%) were called active. Calls follow the shape of the dose curve; as a rule, active = well fitted curve in the direction sought with a large enough effect; inconclusive = small, poorly fitted or top-dose-only effect; inactive = flat fitted curve, though single readings scatter. The full list was thinned out, with actives kept by preference.

tested on: DNA polymerase III holoenzyme (E. coli); assay: qHTS Assay for Inhibitors of DNA Polymerase III Holoenzyme System; details: reconstituted DNA polymerase III holoenzyme replication, biochemical; series mostly up to 57.1 µM
Method: NIH Molecular Libraries Screening Centers Network [MLSCN]
NIH Chemical Genomics Center [NCGC]
Assay Provider: Charles McHenry, University of Colorado
E. coli DNA polymerase III holoenzyme complex was assayed for DNA production by fluorescent detection of the double-stranded DNA product with PicoGreen dye. The holoenzyme complex was reconstituted from the following purified protein components: DNA Polymerase III, beta subunit processivity factor, SSB single-stranded DNA binding protein, and Primase. Single-stranded, circular M13Gori was used as a substrate with dNTPs and NTPs also supplied to the substrate reagent. Compounds from the NCGC collection were incubated with the holoenzyme mixture for 15 min at room temperature to allow binding to occur, and then the reaction was started by the addition of substrate. After 30 min incubation at room temperature, PicoGreen solution containing EDTA was added to stop the reaction and to visualize the double-stranded DNA produced. Reaction progress was measured in a ViewLux CCD imager in fluorescence intensity mode by using 480 nm excitation and 540 nm emission filter set.
NCGC Assay Protocol Summary:
Buffer. 50 mM Hepes-KOH, pH 7.5, 5 % Glycerol, 0.02% NP40, 30 mM potassium;
glutamate, 1.5 mM Magnesium Acetate, 16 uM TCEP.
Buffer in columns 3 and 4 as negative control (no enzyme).
Substrate solution: 5 uM each dATP, dGTP, dCTP and TTP, 50 uM each GTP, CTP, UTP and 200 uM ATP, 1.4 nM M13gori (final concentrations).
Enzyme: 154 nM SSB, 2 nM Primase, 1 nM Beta, 0.35 nM Pol III (final concentrations).
PicoGreen/EDTA: 10 mM Tris-HCl, 10 mM EDTA, 5 uM PicoGreen (final concentrations).
Control titration: ChemBridge 5805060 (from 10 mM, then 1:2, in duplicate) was pin-transferred to upper half of column 2.
Three uL of holoenzyme mixture were dispensed to 1536-well Greiner black solid bottom plates. Compounds and controls (23 nL) were transferred via Kalypsys PinTool. The plates were incubated for 15 min at room temperature, and then 1 uL of substrate solution was added to start the reaction. After room temperature incubation for 35 minutes, 1 uL of PicoGreen solution was added to each well and the plates were read 480 nm excitation and 540 nm emission using ViewLux (Perkin-Elmer) High-throughput CCD imager and fluorescence protocol settings.
Keywords: NIH Roadmap, MLSCN, MLI, MLSMR, qHTS, NCGC, DNA Polymerase III, DNAPol3, DNAPoly3, DNA replication targets
% is scaled to controls: 0 for no effect and ±100 for the full control effect; potency is read from the fitted curve at half-maximal effect.

Activity change, negative = inhibition, inactive:
O=C(C1CCCO1)N1CCC(c2nc3ccccc3[nH]2)CC1 (stereo not drawn), COc1ccccc1-c1c(C)nn2c(C)c(C(C)=O)cnc12, O=C(OCC(COC(=O)c1ccccc1)(COC(=O)c1ccccc1)COC(=O)c1ccccc1)c1ccccc1, C[C@@H]1O[C@@H](O[C@@H]2[C@@H](O)[C@H](OCCc3ccc(O)c(O)c3)O[C@H](CO[C@@H]3O[C@H](CO)[C@@H](O)[C@H](O)[C@H]3O)[C@H]2OC(=O)/C=C/c2ccc(O)c(O)c2)[C@H](O)[C@H](O)[C@H]1O, COCCn1nnnc1C(c1ccccc1Cl)N1CCN(c2ccccc2OC)CC1 (stereo not drawn), CCC1Oc2ccc(Cl)cc2N(CC(=O)O)C1=O (stereo not drawn), NCCNCC1CCNCC1 -9.7% [at 11.4 µM], COc1cccc(-c2cc3nc4c(c(N5CCC6(CC5)OCCO6)n3n2)CCCC4)c1, Cc1nc2cnc(N3CCN(C)CC3)nc2n(C[C@H]2CCCO2)c1=O, COC(=O)[C@@]1(Cc2ccc(F)cc2)[C@H]2c3cc(C(=O)N(C)C)n(CCc4c[nH]c5ccc(OC)cc45)c3C[C@H]2CN1C(=O)c1ccccc1, O=C(Nc1c2c(nn1-c1ccc(F)cc1)CS(=O)C2)C12CC3CC(CC(C3)C1)C2 (stereo not drawn), COC(=O)c1ccccc1NC(=O)C1CCN(S(=O)(=O)c2cc(OC)ccc2OC)CC1, Nc1nonc1C(=O)NCCc1ccccc1, COc1ccccc1N1CCN(Cc2ccc(OC)c3ccccc23)CC1, N#Cc1ccc(CN2CCCC3(CCN(C(=O)c4ccco4)CC3)C2)cc1, COCCNc1nc(-n2nc(C)cc2C)nc2sc3c(c12)CCCC3, CC(=O)NC(C)c1nc2ccccc2n1Cc1ccccc1F (stereo not drawn), COc1ccc(OC)c(CN2C(=O)CCC2(C)C(=O)NC2CCCCCC2)c1 (stereo not drawn), O=C(NCCCCO)C(F)(F)C(F)(F)C(F)(F)C(=O)NCCCCO, N#Cc1c(N)sc2c1CCN(C(=O)OCc1ccccc1)C2, N#C/C(=C\c1ccc(O)c(O)c1)C(N)=O, COc1ccccc1CCn1c(=O)c(-c2cn(C)c3ccccc23)nc2cncnc21, COc1ccc(C[C@H](N)C(=O)N[C@@H]2[C@H](O)[C@H](n3cnc4c(N(C)C)ncnc43)O[C@@H]2CO)cc1, O=C1N(Cc2ccc3c(c2)OCO3)c2ccccc2C1(O)c1c[nH]c2ccccc12 (stereo not drawn), CCOC(=O)c1c(C2CC2)csc1NC(=O)CSCc1c(C)noc1C, COc1ccc(C(=O)OCC(=O)c2ccc(C)c(S(=O)(=O)N3CCOCC3)c2)cc1OC, COc1ccc(CNc2ncnc3ccc(-c4cccnc4)cc23)c(OC)c1, O=C(c1cc(C(F)(F)F)cc(C(F)(F)F)c1)N1CCC2(CC1)CN(c1ccncc1)C2, CC(=O)N=c1ncn(CC(COC(C)=O)OC(C)=O)c2nc[nH]c12 (stereo not drawn), N#CC1=C(N)Oc2cc(O)ccc2C1C1CCCCC1 (stereo not drawn), CC(=O)Oc1cccc(N2C(=O)C3CC=C(Cl)CC3C2=O)c1 (stereo not drawn), CN(C)CCCn1c2ccccc2c2cnccc21 -9.9% [at 11.4 µM], CCN1C(=O)/C(=C2\SC(N3CCCCC3)=NC2=O)c2ccccc21, CC1=C2C(=O)OC(c3ccoc3)C2(C)CCC1 (stereo not drawn), O=c1[nH]c(=O)c2nc3ccccc3nc2[nH]1, CCOC(=O)C1Cn2c(nc3c(c2=O)C(C)(CC)Cc2ccccc2-3)S1 (stereo not drawn), CN(C)CCCNC(=O)c1ccc2[nH]c3ccccc3c2c1, COc1ccc(CC(=O)n2nc(-c3cccnc3)nc2N)cc1, CN1C(=O)CC(N2CCN(c3ccccn3)CC2)C1=O (stereo not drawn), CCOC(=O)c1nnn(CC(=O)Nc2cccc(F)c2)c1C(=O)OCC, O=C(Oc1ccc2c(c1)CN(Cc1ccccc1)CO2)c1ccccc1 -3% [at 11.4 µM], CCOc1cc(-c2nc3cc(C)ccn3c2NCC2CCCO2)ccc1O (stereo not drawn), COc1ccc(-c2nnc(SCC(=O)NC3CCCCC3)o2)cc1OC, CC(C)c1cc(CN(C)C)c(O)c(C(C)(C)C)c1 -6.4% [at 11.4 µM], Cc1ccc(S(=O)(=O)Nc2ccccc2CNc2c(C)n(C)n(-c3ccccc3)c2=O)cc1, CC(C)NC(=O)CCCn1c(=S)[nH]c2cc3c(cc2c1=O)OCO3, Cn1c(C(=O)NCCc2ccsc2)cc2c(=O)n(C)c3ccccc3c21, COc1ccccc1CNc1ncncc1-c1cccnc1, NS(=O)(=O)c1cc(C(=O)O)c(Cl)c([N+](=O)[O-])c1Cl -10.9% [at 11.4 µM], CCN(CC(=O)NCc1cccs1)c1nnnn1-c1ccccc1, c1ccc(Cc2nn3c(Cn4cnc5ccccc54)nnc3s2)cc1, FC(F)(F)c1ccccc1-c1nc(-n2ccnc2)c2ccccc2n1, Cc1ccccc1C(=O)NCCN=C1NS(=O)(=O)c2ccccc21, Cc1c(-c2nn(C)c(=O)c3ccccc23)oc2ccc(F)cc2c1=O, c1ccc(CSCCc2ccncc2)cc1 -2.4% [at 11.4 µM], Cn1c(SCC(=O)Nc2cccc(NC(=O)c3cccs3)c2)nnc1-c1ccncc1, C/C=C1\C(=O)C[C@@H]2[C@@H]3CCC4=CC(=O)CC[C@@]4(C)[C@H]3CC[C@@]12C, CC(C)C[C@H](NC(=O)NCCc1ccc(Cl)cc1)C(=O)O, O=S(=O)(Nc1nccs1)c1ccc2c(c1)OCCO2, COc1ccc(-n2ncc3c(N4CCCc5ccccc54)ncnc32)cc1, c1cncc(-c2nc(N3CCNCC3)c3ccccc3n2)c1, COc1cccc(NC(=O)Cn2cnc3sc(C)c(S(=O)(=O)N4CCN(C)CC4)c3c2=O)c1, COc1ccc(S(=O)(=O)Nc2ccc3c(c2)OCO3)cc1Cl, CC(C)C[C@@H](CC(=O)N[C@@H](CCC(=O)O)CC(=O)O)NC(=O)[C@@H]1CCCC[C@H]1NC(=O)C[C@@H](NC(=O)C[C@H](CO)NC(=O)[C@@H]1CCCC[C@H]1N)C(C)C, CC(C)NC[C@H](O)c1ccc2ccccc2c1, Cc1cccc(C(=O)O)c1, CCc1nnc(NS(=O)(=O)c2ccc(NS(=O)(=O)c3ccccc3)cc2)s1, O=C(NCc1ccccn1)c1cc2ccccc2oc1=O, COc1ccccc1N1CCN(C(=O)Cn2nnc(-c3cccs3)n2)CC1, Cc1ccccc1C(=O)O, COc1ccc(NC(=O)N2CC3(CCN(C(=O)c4cccn4C)CC3)C2)cc1, COc1ccc(OC)c(NC(=O)CSc2nc(N)c(-c3ccccc3)c(=O)[nH]2)c1, OCCN1CCN(CC/C=C2\c3ccccc3Sc3ccc(C(F)(F)F)cc32)CC1, COc1ccc(CCNC(=O)CCn2c(=O)oc3ccccc32)cc1OC

Potency, active:
O=C(O)c1ccc(C(=O)c2ccccc2C(=O)O)cc1C(=O)O 3.98 µM, O=C1C(c2[nH]c3ccccc3c2O)=Nc2ccccc21 3.98 µM, C[N+](C)(CCCCCC[N+](C)(C)CCCN1C(=O)c2cccc3cccc(c23)C1=O)CCCN1C(=O)c2cccc3cccc(c23)C1=O 15.8 µM, O=C(O)/C(=C/c1c(C(=O)O)[nH]c2cc(Cl)cc(Cl)c12)c1ccccc1 31.6 µM
